HTT ATP protect: Huntington cell model cytoprotection by ATP luminescence | AID 1471 | Potency, µM (top dose mostly 56.4 µM), inactives show cytoprotection (ATP increase), most hits filed as activators | 230,000 compounds, 0.14% hits | PC12 HTT-Q103 induced, cytoprotection, ATP luminescence, 40 h; also: potency is read from the fitted curve at half-maximal effect; % of control where 0% means no effect; nearly all actives have a fitted effect of over 45% in size
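Cells were plated at 1500 per well in phenol red-free DMEM with 5% equine and 5% calf serum. Tebufenozide (100 nM final) and compounds were added, then ATPlite reagent, and luminescence was read.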
CBFb-RUNX1 inh: blocks binding between human CBF-beta and RUNX1 | AID 1477 | Potency, µM (series often up to 59.8 µM), without a hit: at the highest dose activity, negative = inhibition, actives largely listed as inhibitors | AlphaScreen CBFb-His/RUNX1-biotin binding, biochemical | 230,000 tested, under 10 active | Q01196+Q13951; also: % of control where 0% means no effect
Target sequence (Q01196 whole entry, looked up): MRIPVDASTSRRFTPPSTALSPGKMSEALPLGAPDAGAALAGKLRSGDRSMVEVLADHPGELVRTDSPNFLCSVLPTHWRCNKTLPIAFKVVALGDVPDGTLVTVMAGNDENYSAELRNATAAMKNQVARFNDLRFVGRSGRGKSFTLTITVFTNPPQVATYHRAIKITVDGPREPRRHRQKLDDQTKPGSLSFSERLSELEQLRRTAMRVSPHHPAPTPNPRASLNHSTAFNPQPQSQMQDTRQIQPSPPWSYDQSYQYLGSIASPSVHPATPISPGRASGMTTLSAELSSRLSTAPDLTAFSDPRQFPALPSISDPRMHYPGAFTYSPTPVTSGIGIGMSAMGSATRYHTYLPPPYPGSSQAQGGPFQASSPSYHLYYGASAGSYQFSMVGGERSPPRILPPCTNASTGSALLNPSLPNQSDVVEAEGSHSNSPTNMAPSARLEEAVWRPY
Target sequence (Q13951 whole entry, looked up): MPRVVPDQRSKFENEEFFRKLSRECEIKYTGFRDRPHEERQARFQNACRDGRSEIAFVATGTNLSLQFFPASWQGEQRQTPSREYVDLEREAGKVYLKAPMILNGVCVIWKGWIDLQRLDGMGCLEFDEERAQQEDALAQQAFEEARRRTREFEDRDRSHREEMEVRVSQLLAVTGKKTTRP
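Inhibition was taken as any reduction in AlphaScreen signal from the CBF-beta–RUNX1 pair (His and biotin tags, 30 nM each), measured after compound (15 min) and bead (90 min) incubations at room temperature.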
PNC inhibitor: perinucleolar compartment assembly inhibition; 140,000 compounds, 3.1% hits; activity change (PNC), negative = inhibition, % at 10 µM; AID 2417; PC3M PTB-GFP, PNC prevalence imaging, 16 h; hits give low values;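 active = readout at or below -70, meaning at least 70% loss of cells showing the perinucleolar compartment, a nuclear body marking cancer cells; inconclusive = readout between -30 and a set limit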;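 also: plate controls were DMSO wells for no effect and camptothecin positive control wells for full effect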
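Read-out is percentage of cells bearing a perinucleolar compartment, from automated 20x imaging of fixed, Hoechst-stained PC3M PTB-GFP cells. Cells were seeded 4 h, then exposed 16 h to compound (23 nl of library stock) in duplicate plates.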
HttQ103 aggreg: reduces HttQ103-GFP aggregates in PC12 cells; 220,000 compounds, 1.1% hits; AID 1688; PC12 HttQ103-GFP aggregates, Acumen cytometry, 40 h; Potency, µM (doses to about 46.1 µM), for inactives: at the top dose activity change, negative = inhibition, hits mostly inhibitors; also: potency is read from the fitted curve at half-maximal effect; % is scaled to controls: 0 for no effect and ±100 for the full control effect; nearly all actives have a fitted effect of over 60% in size
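Inducible Q103 Huntingtin exon 1–GFP PC12 line, 1500 cells/well in phenol red free DMEM with 5% equine and 5% calf serum. Tebufenozide 100 nM induced expression; compounds titrated; aggregates quantified by cytometry.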
ALDH1A1 inh: ALDH1A1 (human) enzyme inhibition; 220,000 compounds, 7.3% hits; Purified ALDH1A1, NADH fluorescence, propionaldehyde substrate; Potency, µM (series often up to 75.3 µM), without a hit: at the top dose activity, negative = inhibition, hits mostly inhibitors; AID 1030; active = well fitted inhibition curve with a large enough effect, not every such curve was filed as active; inconclusive = small, poorly fitted or top-dose-only effect, or another doubt; inactive = no such curve, though single readings can be large or run the other way;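 also: potency is read from the fitted curve at half-maximal effect; plate controls were no enzyme wells and a reference inhibitor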
HPGD inh: blocks human HPGD enzyme activity; purified HPGD, NADH fluorescence kinetic, PGE2 substrate; Potency, µM, inactives show at the top dose activity change, negative = inhibition, actives largely listed as inhibitors; 150,000 compounds, 4.3% hits; AID 894; active = well fitted inhibition curve with a large enough effect, not every such curve was filed as active; inconclusive = small, poorly fitted or top-dose-only effect, or another doubt; inactive = no such curve, though single readings can be large or run the other way; also: potency is read from the fitted curve at half-maximal effect; % is scaled to controls: 0 for no effect and ±100 for the full control effect
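NADH formation kinetics: reaction with 30 uM PGE2 and 1 mM NAD+ (final), 20 nM enzyme, Tris-HCl pH 8 with Tween 20, after 15 min compound preincubation at room temperature. Fluorescence change, last versus first of five reads.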
* hit, by the source's call; ? = inconclusive; · = no result shown; [ ] = remark or other dose. The list is not random: actives were taken first. Their share in the collection is about 11%. Unless noted, calls follow the shape of the dose curve; as a rule, active = well fitted curve in the direction sought with a large enough effect; inconclusive = small, poorly fitted or top-dose-only effect, or another doubt; inactive = no such curve, though single readings can be large; an effect the other way counts as inactive or inconclusive.

SMILES	HTT ATP protect	CBFb-RUNX1 inh	PNC inhibitor	HttQ103 aggreg	ALDH1A1 inh	HPGD inh
CCCNC(=O)OC[C@H]1O[C@@H](CCO/N=C2/C[C@@H](O)[C@@H](O)[C@@H]3[C@@H]4C(=O)N(CC)C(=O)[C@H]4CC[C@@H]23)C=C[C@@H]1Oc1ccc(OC)cc1	-74.4%[10 µM]	19.7%[13.1 µM]	·	·	-11.4%[13.5 µM]	·
C/C=C/c1ccc(OCCSc2nc(C)cc(=O)[nH]2)c(OC)c1	-21.5%	-3.8%	0.8	-5.3%	-15.6%	-18.3%
O=C(CSc1nc2[nH]ncc2c(=O)n1-c1ccccc1Br)NCc1ccccc1Cl	18.2%	-7.8%	·	-19.0%	12.6µM*	·
CC[n+]1c(/C=C(\C)SC)sc2ccccc21	-15.9%	6.2%	31.4	-29.6%	5.97µM*	28.2µM*
COC(=O)[C@@H](NC(=O)N1CCc2nc(COc3ccccc3)c3c(c2C1)CO[C@@H](C)C3)C(C)C	-20.6%[10 µM]	-4.5%[13.1 µM]	·	·	5.3%[13.5 µM]	-6.1%
N#Cc1ccccc1Sc1ccccc1C(=O)OCc1nnc(-c2ccccc2)o1	-18.1%	8.5%	-5.4	5.5%	-4.3%	8.91µM*
O=S1(=O)C2CC3C=CC2(O3)C(O)C(Cc2ccccc2)N1Cc1cccc(C(F)(F)F)c1 (centres undefined)	·	2.1%	·	·	·	·
NC1=NS(=O)(=O)NC1c1ccc(F)cc1 (centres undefined)	3.55µM*	3.3%	·	-2.6%	-7.8%	·
Cc1ccc(-c2nnn(CC(=O)N(Cc3cccs3)C(C(=O)NC3CCCC3)c3ccco3)n2)o1 (centres undefined)	-25.9%[10 µM]	-2.8%	18.7	23.8%	22.4µM*	-14.3%
CCOc1ccc(OCCSc2nnnn2-c2ccccc2)cc1	-15.9%	28.5%	17.7	-9.8%	14.1µM*	-13.2%
CC(=O)N1CCc2cc(C(=O)CN3CCN(c4cccc(Cl)c4)CC3)ccc21	-15.6%	1.4%	6.3	?	6.31µM*	-10.6%
O=C(c1cc2cc(Br)ccc2oc1=O)N1CCN(c2ccccn2)CC1	0.2%[0.074 µM]	2.1%	1.4	-0.6%	2.1%	-7.6%
O=c1cc(C(F)(F)F)[nH]c2c(C(F)(F)F)cccc12	·	-4.5%[2.36 µM]	16.0	20µM*	?	?
C/C=C1\C(=O)C[C@H]2[C@@H]3CCC4=CC(=O)CC[C@]4(C)[C@H]3CC[C@]12C	24.5%	13.3%[21.7 µM]	·	·	?	-4.8%
COc1cc(C)ccc1OCCCOc1c(Cl)cccc1Cl	-27.4%[10 µM]	-9.5%	9.6	5.1%	-9.9%	11.2µM*
Cc1noc(C)c1C(=O)N1CCC2(CCN(Cc3nccs3)CC2)CC1	8.9%	·	·	·	-3.9%	-2.5%
CCc1nc(C)cn1S(=O)(=O)c1cc(C)c(OC)c(C)c1C	15.1%	1.6%	-1.3	-41.7%[9.22 µM]	25.1µM*	-8.9%
CC(C)OC(=O)CN1C(=O)S/C(=C/c2ccc(N3CCCCC3)o2)C1=O	-24.4%	-7.0%	-4.3	?	7.08µM*	-13.3%
CN(Cc1ccccc1)Cn1ccnc1	22.0%[10 µM]	·	·	·	-6.3%[13.5 µM]	-7.9%
CCOc1ccccc1Cn1c(=O)oc2ccc(C)cc21	15.2%[10 µM]	11.1%	?	-3.5%	-3.8%	-24.8%
O=C(O)CC12CC3CC(C1)CC(n1ncc(NCC4CCCO4)c(Cl)c1=O)(C3)C2 (centres undefined)	16.3%[10 µM]	5.3%	·	9.7%[9.22 µM]	25.1µM*	·
Cc1noc(NS(=O)(=O)c2ccc(NC(=O)CSc3nc4c(cc3C#N)CCCCC4)cc2)c1C	2.4%[10 µM]	-2.6%	0.7	-5.5%	-4.1%	28.2µM*
O=C(CSc1nnc(CNC(=O)c2ccccc2F)o1)Nc1ccc2c(c1)OCCO2	-5.3%	-1.4%	9.5	3.7%	10µM*	-9.0%
CCOC(=O)N1CCC(NC(=O)CCC(=O)N2CC(C)Oc3ccccc32)CC1 (centres undefined)	0.7%	-0.3%	?	11.2%	-8.1%	-6.5%
CCSc1ccc(-c2cccc([N+](=O)[O-])c2)nn1	-50.1%	-0.1%	·	27.1%	?	·
SMILES	HTT ATP protect	CBFb-RUNX1 inh	PNC inhibitor	HttQ103 aggreg	ALDH1A1 inh	HPGD inh
Cc1cc(C(=O)N(C)C)sc1-c1ccccc1	-47.2%[10 µM]	5.2%	-2.5	8.9%	-0.2%	6.31µM*
C(=N\Nc1ccccn1)/c1c[nH]c2ccccc12	-2.3%[10 µM]	-29.1%	·	13.8%[9.22 µM]	·	·
N#CCCCS(=O)(=O)c1ccccc1	-19.9%	11.0%	·	·	4.8%	-5.8%
Cc1cccn2c(=O)c(/C=C(\C#N)S(=O)(=O)c3ccccc3)c(Oc3ccc(Cl)cc3)nc12	-5.0%[10 µM]	2.1%	-12.0	-6.4%	?	-15.1%
O=[N+]([O-])c1ccc(NC(=S)N2CCN(c3ccccc3)CC2)cc1	23.2%[10 µM]	-4.9%	-16.4	?	?	-14.7%
COC(=O)CSc1nc(C(C)C)nc2ccccc12	1.5%	3.5%	16.6	6.9%	-1.0%	-9.5%
CC(C)Cn1c(-c2nn(C)cc2Cl)n[nH]c1=S	-24.0%	-1.4%	23.3	6.8%	8.2%	-21.8%
COc1cccc(OC)c1NC(=O)CN1CCC(NC(=O)c2cccc(F)c2)CC1	10.2%[1.9 µM]	-4.5%	?	0.7%	39.8µM*	-13.5%
Cc1cc(Cl)ccc1OCC(=O)N(Cc1ccco1)C1CCS(=O)(=O)C1 (centres undefined)	0.7%[10 µM]	4.5%	·	10.3%[9.22 µM]	·	·
O=C1CCCN1CCC1CCN(C2CC(=O)N(c3ccc(Cl)cc3)C2=O)CC1 (centres undefined)	-15.8%	1.4%	-0.4	11.0%	20µM*	-7.0%
COCCCNC(=O)/C(C#N)=C/c1ccc(F)cc1	-22.9%	17.5%	·	-0.8%	?	·
COc1ccc(NC(=O)c2cnc3ccccn3c2=O)cc1OC	-22.9%	·	·	·	·	·
Cc1ccc(/C=C/C(=O)N2CCc3ccccc3C2)cc1	-21.5%[10 µM]	1.9%	7.6	-29.4%	0.0%	14.1µM*
c1ccc(-c2n[nH]c3ccccc23)cc1	11.0%[10 µM]	15.9%	17.2	2.8%	?	14.1µM*
Fc1ccc(-c2[nH]ncc2CN2CCN(c3ccc(F)cc3)CC2)cc1	16.2%[10 µM]	-7.2%	·	13.6%[9.22 µM]	0.8%	·
CC1CCN(C(=O)CSc2nc3[nH]ncc3c(=O)[nH]2)CC1	29.5%[10 µM]	1.6%	?	-13.0%	11.2µM*	-16.6%
Cc1ccc(N2NC(C)(c3cccs3)NC2=S)cc1 (centres undefined)	-24.1%[10 µM]	-4.3%	32.0	18.7%	17.8µM*	-21.2%

High-throughput results from PubChem.
